Data from PubChem BioAssay (Tox21).
Results filed as inconclusive are left out. Unmarked numbers belong to inactive results. Unless noted, calls follow the shape of the dose curve; as a rule, active = well fitted cell-killing curve with a large enough effect in the repeat runs (not every such curve was filed as active); inconclusive = weak or mixed curves, or effect the other way; inactive = no such curve, though single readings can be large or run the other way.

Target: Bile acid receptor (Homo sapiens) (UniProt Q96RI1)
Sequence (Q96RI1 whole entry, looked up): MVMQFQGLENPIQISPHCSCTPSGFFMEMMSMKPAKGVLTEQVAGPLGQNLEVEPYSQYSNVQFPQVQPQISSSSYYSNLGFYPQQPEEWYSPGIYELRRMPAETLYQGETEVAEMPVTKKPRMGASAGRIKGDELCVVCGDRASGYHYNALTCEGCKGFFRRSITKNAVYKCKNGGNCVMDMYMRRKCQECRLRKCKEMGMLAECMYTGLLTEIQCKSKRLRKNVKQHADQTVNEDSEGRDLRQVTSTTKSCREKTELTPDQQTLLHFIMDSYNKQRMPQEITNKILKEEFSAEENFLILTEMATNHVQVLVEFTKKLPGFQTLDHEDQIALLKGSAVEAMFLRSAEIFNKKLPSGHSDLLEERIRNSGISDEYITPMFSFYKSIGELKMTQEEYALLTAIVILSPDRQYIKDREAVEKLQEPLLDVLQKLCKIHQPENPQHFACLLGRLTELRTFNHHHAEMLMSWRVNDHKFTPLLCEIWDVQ
Test: qHTS assay to identify small molecule agonists of the farnesoid-X-receptor (FXR) signaling pathway (AID 743220; active = well fitted activation curve with a large enough effect in the signal ratio in the repeat runs, not every such curve was filed as active; the % refers to the signal ratio)
Conditions: HEK293T FXR-UAS-bla, beta-lactamase FRET ratio, 16 h; series mostly up to 62.6 µM; activation: at the top concentration
In short: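 Beta-lactamase reporter under UAS control in GeneBLAzer FXR HEK 293T cells (5000/well) measured with LiveBLAzer FRET substrate after 2 h at room temperature. Compound exposure lasted 16 h at 37C.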
% is scaled to controls: 0 for no effect and ±100 for the full control effect.

Row | Compound | activation
1 | COS(=O)(=O)O | -1.14%
2 | COC(=O)c1cccc(Cl)c1 | 0.282%
3 | COc1c2occc2c(OC)c2c(=O)cc(C)oc12 | -2.41%
4 | O=C1NC(c2ccccc2)(c2ccccc2)C(=O)N1COP(=O)(O)O | -0.339%
5 | CCC(=O)CC | -3.87%
6 | C/C(=C1\CCOC(=O)S1)N(C=O)Cc1cnc(C)nc1N | -0.579%
7 | CCCCCC/C=C/C(=O)OC | -0.592%
8 | OC1OCCOC1O (centres undefined) | 0.618%

Test system: not listed separately
Test: qHTS assay to identify small molecule antagonists of the farnesoid-X-receptor (FXR) signaling pathway - cell viability counter screen (AID 743221); also: nearly all actives have a fitted effect of over 50% in size
Conditions: FXR-bla HEK293T viability, CellTiter-Glo luminescence, 16 h; series mostly up to 62.6 µM; activity change, negative = cytotoxicity: at the top concentration
In short: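 After a 5 h settling period, FXR-bla HEK 293T cells receive compound and chenodeoxycholic acid (50 uM final) and incubate 16 h at 37 C; CellTiter-Glo luminescence, read after 30 min at room temperature, reports cell viability.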

Row | Compound | activity change, negative = cytotoxicity
9 | O=C(O)CNC(=O)CNC(=O)CNC(=O)CSC(=O)c1ccccc1 | 0.455%
10 | C=C(C)[C@@H]1CC=C(C)CC1 | 7.14%
11 | [O]=[Mo](=[O])=[O] | 9.22% [at 29.1 µM]
12 | CC(C)CO | 8.46% [at 81.1 µM]
13 | C=C(C)c1cccc(C(C)(C)N=C=O)c1 | -4.47%
14 | COc1cc(OC)nc(O[C@H](C(=O)O)C(OC)(c2ccccc2)c2ccccc2)n1 | 2.11%
15 | COP(=O)(O)OP(=O)(O)OC | 2.15%
16 | COS(=O)(=O)O | -15.8%
17 | CCCC(CC)c1ccccc1 (centres undefined) | -5.98%
18 | Cc1cc(C)c(C(=O)O)c(C)c1 | 9.64%
19 | COC(=O)c1cccc(Cl)c1 | 0.663%
20 | COc1c2occc2c(OC)c2c(=O)cc(C)oc12 | 9.57%
21 | C=CCN1C[C@H](C(=O)N(CCCN(C)C)C(=O)NCC)C[C@@H]2c3cccc4[nH]cc(c34)C[C@H]21 | -16%
22 | N[C@@H](Cc1ccc(O)cc1)C(=O)O | -1.49% [at 13.2 µM]
23 | CO[C@@]1(NC(=O)Cc2cccs2)C(=O)N2C(C(=O)O)=C(COC(N)=O)CS[C@@H]21 | 3.04%
24 | Cc1c(Cl)cccc1Cl | -1.54%
25 | CC(C)(C)NC[C@H](O)COc1cccc2c1CCCC2=O | 4.04%
26 | C=C(C)C1CC=C(C)C(=O)C1 (centres undefined) | -8.22%

Row | Compound | activity change, negative = cytotoxicity
27 | O=C1NC(c2ccccc2)(c2ccccc2)C(=O)N1COP(=O)(O)O | 4.1%
28 | CCCCOCC(C)O (centres undefined) | 6.62% [at 81.1 µM]
29 | CC(C)C[C@@H]1[C@H](c2ccccc2)OC(=O)N1CCCN1CCCCCC1 | -2.17%
30 | CCC(=O)CC | 1.03%
31 | C/C(=C1\CCOC(=O)S1)N(C=O)Cc1cnc(C)nc1N | -10.1%
32 | OC[C@H]1O[C@@H](O[C@@H]2[C@@H](CO)O[C@](O)(CO)[C@H]2O)[C@H](O)[C@@H](O)[C@H]1O | -3.77%
33 | CC1=NN(c2ccc(S(=O)(=O)O)cc2)C(=O)C1 | -18.9%
34 | C=C(C)[C@@H]1CC=C(C)C(=O)C1 | -21.8%
35 | COc1nc(N)nc2nc[nH]c12 | 12%
36 | O=C(Cl)c1ccccc1[N+](=O)[O-] | 1.58% [at 81.1 µM]
37 | CC(=O)OC(C)=O | 4.41% [at 81.1 µM]
38 | CN(C)CCCO[C@@H]1[C@H]2OC(C)(C)O[C@H]2O[C@@H]1C(O)CO (some centres undefined) | -9.4%
39 | CN(C)CC/C=C1/c2ccccc2COc2ccc(CC(=O)O)cc21 | 9.27%
40 | CCCCCC/C=C/C(=O)OC | 2.98%
41 | Cc1ccc(C(=O)O)cc1[N+](=O)[O-] | -2.09%
42 | CCCCOCCOC(=O)COc1ccc(Cl)cc1Cl | 1.9%
43 | OC1OCCOC1O (centres undefined) | -3.65%
44 | CC(=O)OCC(=O)Nc1cc(C#N)cc(NC(=O)COC(C)=O)c1Cl | 0.0962%

Target: Vitamin D3 receptor (Homo sapiens) (UniProt P11473)
Sequence (P11473 whole entry, looked up): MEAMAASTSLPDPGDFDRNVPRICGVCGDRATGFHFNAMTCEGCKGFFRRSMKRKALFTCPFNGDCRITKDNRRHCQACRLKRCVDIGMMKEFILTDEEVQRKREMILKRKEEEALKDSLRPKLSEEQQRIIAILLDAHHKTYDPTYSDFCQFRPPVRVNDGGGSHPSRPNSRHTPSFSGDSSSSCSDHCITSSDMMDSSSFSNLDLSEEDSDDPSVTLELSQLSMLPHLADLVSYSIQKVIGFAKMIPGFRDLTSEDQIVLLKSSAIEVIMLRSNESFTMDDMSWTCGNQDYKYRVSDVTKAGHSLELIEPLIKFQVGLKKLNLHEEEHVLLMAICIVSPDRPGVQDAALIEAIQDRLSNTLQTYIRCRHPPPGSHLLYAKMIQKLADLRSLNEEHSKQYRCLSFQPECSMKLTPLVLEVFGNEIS
Test: qHTS assay to identify small molecule agonists of the vitamin D receptor (VDR) signaling pathway (AID 743222; calls by dose curve)
Conditions: HEK293T VDR-UAS-bla, beta-lactamase FRET ratio, 16 h; series mostly up to 63.5 µM; activation: at the top concentration
In short: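 VDR-bla cells plated 4 h at 37 C, then exposed to compounds for 16 h at 37 C. Beta-lactamase reporter activity measured by fluorescence after 2 h room-temperature loading with LiveBLAzer B/G FRET substrate.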

Row | Compound | activation
45 | O=C(O)CNC(=O)CNC(=O)CNC(=O)CSC(=O)c1ccccc1 | 3.6%
46 | [O]=[Mo](=[O])=[O] | 1.3% [at 29.5 µM]
47 | CC(C)CO | 8.61% [at 81.1 µM]
48 | C=C(C)c1cccc(C(C)(C)N=C=O)c1 | 2.62%
49 | COc1cc(OC)nc(O[C@H](C(=O)O)C(OC)(c2ccccc2)c2ccccc2)n1 | -11.5%
50 | COP(=O)(O)OP(=O)(O)OC | -0.159%
51 | O=C=NCC1CCCC(CN=C=O)C1 (centres undefined) | 0.355%
52 | COS(=O)(=O)O | 5.17%
53 | CCCC(CC)c1ccccc1 (centres undefined) | 1.26%
54 | COC(=O)c1cccc(Cl)c1 | 0.757%
55 | COc1c2occc2c(OC)c2c(=O)cc(C)oc12 | -0.488%
56 | C=CCN1C[C@H](C(=O)N(CCCN(C)C)C(=O)NCC)C[C@@H]2c3cccc4[nH]cc(c34)C[C@H]21 | -2.78%
57 | N[C@@H](Cc1ccc(O)cc1)C(=O)O | 10.9% [at 13.4 µM]
58 | Cc1c(Cl)cccc1Cl | 5.77%
59 | CC(C)(C)NC[C@H](O)COc1cccc2c1CCCC2=O | 0.419%
60 | C=C(C)C1CC=C(C)C(=O)C1 (centres undefined) | -0.427%
61 | O=C1NC(c2ccccc2)(c2ccccc2)C(=O)N1COP(=O)(O)O | 3.16%
62 | CCCCOCC(C)O (centres undefined) | -6.69% [at 81.1 µM]
63 | CCC(=O)CC | -0.603%
64 | C/C(=C1\CCOC(=O)S1)N(C=O)Cc1cnc(C)nc1N | 11.1%
65 | OC[C@H]1O[C@@H](O[C@@H]2[C@@H](CO)O[C@](O)(CO)[C@H]2O)[C@H](O)[C@@H](O)[C@H]1O | 9.04%
66 | CC1=NN(c2ccc(S(=O)(=O)O)cc2)C(=O)C1 | 5.37%
67 | C=C(C)[C@@H]1CC=C(C)C(=O)C1 | -3.05%
68 | CC(=O)OC(C)=O | -1.69% [at 81.1 µM]
69 | CN(C)CCCO[C@@H]1[C@H]2OC(C)(C)O[C@H]2O[C@@H]1C(O)CO (some centres undefined) | -0.374%
70 | CCCCCC/C=C/C(=O)OC | 0.438%
71 | Cc1ccc(C(=O)O)cc1[N+](=O)[O-] | -0.0024%
72 | CCCCOCCOC(=O)COc1ccc(Cl)cc1Cl | 3.14%
73 | OC1OCCOC1O (centres undefined) | 4.91%
74 | CC(=O)OCC(=O)Nc1cc(C#N)cc(NC(=O)COC(C)=O)c1Cl | -6.73%
